The target in experiment [1] is Protein kinase C gamma type (Homo sapiens) (UniProt P05129). As to conditions: at 1 µM.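 Note: each value is an averaged percent inhibition of the enzyme.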
For experiment [2], the target named is T1, Protein kinase C iota type (Homo sapiens) (UniProt P41743).
T1 sequence (whole entry): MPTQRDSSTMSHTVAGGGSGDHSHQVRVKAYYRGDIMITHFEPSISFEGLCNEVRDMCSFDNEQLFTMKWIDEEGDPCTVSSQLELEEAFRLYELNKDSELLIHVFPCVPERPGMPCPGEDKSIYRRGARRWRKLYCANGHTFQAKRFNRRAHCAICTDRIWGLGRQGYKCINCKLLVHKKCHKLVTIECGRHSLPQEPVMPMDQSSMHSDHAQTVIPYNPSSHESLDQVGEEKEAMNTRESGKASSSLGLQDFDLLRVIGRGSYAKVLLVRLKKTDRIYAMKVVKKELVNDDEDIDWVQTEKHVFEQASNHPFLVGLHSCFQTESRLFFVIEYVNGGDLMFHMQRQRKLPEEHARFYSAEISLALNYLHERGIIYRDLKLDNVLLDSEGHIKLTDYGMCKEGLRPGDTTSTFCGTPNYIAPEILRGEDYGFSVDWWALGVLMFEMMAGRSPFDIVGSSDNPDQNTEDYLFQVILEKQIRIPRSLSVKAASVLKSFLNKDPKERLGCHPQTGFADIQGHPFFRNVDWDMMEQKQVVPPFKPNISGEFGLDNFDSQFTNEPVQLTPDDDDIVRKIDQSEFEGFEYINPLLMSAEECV
As to conditions: at 0.1 µM.

Experiment [3] concerns the target T1, Protein kinase C iota type (Homo sapiens). The settings on record: at 1 µM.
In experiment [4] the target is Protein kinase C theta type (Homo sapiens) (UniProt Q04759). The settings on record: at 0.1 µM.
Protein kinase C theta type (Homo sapiens), sequence (Q04759 whole entry, looked up): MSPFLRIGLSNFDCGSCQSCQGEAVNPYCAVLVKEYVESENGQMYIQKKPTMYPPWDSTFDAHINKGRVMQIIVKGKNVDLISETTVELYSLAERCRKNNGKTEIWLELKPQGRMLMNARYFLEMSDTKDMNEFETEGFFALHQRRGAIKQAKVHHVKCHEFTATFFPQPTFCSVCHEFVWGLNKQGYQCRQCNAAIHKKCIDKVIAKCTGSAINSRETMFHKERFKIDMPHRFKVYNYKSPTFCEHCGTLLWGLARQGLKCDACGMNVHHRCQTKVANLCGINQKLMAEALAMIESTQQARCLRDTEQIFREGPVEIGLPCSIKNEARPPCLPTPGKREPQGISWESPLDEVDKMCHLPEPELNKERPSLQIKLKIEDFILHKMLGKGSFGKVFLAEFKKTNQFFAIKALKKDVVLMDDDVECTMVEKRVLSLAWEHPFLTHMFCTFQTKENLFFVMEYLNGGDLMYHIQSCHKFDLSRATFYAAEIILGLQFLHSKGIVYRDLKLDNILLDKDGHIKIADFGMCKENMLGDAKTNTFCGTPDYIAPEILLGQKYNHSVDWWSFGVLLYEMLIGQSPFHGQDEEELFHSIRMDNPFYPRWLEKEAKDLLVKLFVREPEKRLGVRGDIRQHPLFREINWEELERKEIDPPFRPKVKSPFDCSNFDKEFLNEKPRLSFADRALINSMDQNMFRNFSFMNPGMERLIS
Experiment [5] has the same target. As to conditions: at 1 µM.
In experiment [6] the target is Protein kinase C beta type (Homo sapiens) (UniProt P05771). The settings on record: at 0.1 µM.
Protein kinase C beta type (Homo sapiens), sequence (P05771 2-671 limits assumed): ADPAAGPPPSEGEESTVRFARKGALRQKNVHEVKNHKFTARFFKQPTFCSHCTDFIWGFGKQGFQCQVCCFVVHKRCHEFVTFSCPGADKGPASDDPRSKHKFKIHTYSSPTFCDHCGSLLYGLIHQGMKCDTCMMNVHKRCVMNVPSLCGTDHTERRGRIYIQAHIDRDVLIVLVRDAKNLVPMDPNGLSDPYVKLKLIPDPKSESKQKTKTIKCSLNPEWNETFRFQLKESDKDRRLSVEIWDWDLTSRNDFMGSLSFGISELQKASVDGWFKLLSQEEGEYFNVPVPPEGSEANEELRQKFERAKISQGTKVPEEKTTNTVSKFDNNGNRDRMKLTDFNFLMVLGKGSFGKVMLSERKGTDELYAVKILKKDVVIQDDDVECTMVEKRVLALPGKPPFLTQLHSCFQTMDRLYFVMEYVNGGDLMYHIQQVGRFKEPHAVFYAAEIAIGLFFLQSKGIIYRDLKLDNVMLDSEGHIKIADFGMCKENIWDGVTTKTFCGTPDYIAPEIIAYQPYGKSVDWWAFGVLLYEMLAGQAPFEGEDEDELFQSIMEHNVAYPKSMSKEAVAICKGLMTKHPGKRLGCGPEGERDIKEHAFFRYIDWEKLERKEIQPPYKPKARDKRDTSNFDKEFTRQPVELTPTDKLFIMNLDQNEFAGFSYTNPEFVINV
Experiment [7] has the same target. The settings on record: at 1 µM.
Experiment [8] concerns the target T2, Serine/threonine-protein kinase D1 (Homo sapiens) (UniProt Q15139).
T2 sequence (whole entry): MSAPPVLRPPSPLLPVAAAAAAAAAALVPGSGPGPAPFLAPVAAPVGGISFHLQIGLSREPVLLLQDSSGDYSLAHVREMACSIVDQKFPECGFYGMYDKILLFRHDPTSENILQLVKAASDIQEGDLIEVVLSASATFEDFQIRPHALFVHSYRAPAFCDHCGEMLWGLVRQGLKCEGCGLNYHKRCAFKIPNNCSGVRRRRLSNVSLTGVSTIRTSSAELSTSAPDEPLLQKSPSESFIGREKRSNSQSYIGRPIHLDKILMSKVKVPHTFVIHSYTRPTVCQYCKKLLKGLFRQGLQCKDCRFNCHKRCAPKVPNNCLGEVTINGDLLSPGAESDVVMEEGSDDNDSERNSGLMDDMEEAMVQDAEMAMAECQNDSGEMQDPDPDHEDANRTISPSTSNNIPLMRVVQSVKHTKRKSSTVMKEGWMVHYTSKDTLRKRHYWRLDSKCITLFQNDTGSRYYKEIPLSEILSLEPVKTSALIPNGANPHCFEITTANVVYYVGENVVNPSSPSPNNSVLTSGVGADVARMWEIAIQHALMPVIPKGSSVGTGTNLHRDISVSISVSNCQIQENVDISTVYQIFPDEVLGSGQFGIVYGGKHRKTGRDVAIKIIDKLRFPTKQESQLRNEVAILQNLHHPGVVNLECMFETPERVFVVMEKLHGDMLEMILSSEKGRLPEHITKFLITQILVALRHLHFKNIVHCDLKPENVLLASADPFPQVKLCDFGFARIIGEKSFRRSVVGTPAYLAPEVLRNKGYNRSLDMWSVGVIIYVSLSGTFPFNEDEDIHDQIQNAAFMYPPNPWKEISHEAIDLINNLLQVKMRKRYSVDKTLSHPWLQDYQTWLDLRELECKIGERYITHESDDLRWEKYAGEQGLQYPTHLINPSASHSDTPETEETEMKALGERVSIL
As to conditions: at 0.1 µM.

Experiment [9] addresses T2, Serine/threonine-protein kinase D1 (Homo sapiens). As to conditions: at 1 µM.
Experiment [10] deals with T3, Serine/threonine-protein kinase D2 (Homo sapiens) (UniProt Q9BZL6).
T3 sequence (whole entry): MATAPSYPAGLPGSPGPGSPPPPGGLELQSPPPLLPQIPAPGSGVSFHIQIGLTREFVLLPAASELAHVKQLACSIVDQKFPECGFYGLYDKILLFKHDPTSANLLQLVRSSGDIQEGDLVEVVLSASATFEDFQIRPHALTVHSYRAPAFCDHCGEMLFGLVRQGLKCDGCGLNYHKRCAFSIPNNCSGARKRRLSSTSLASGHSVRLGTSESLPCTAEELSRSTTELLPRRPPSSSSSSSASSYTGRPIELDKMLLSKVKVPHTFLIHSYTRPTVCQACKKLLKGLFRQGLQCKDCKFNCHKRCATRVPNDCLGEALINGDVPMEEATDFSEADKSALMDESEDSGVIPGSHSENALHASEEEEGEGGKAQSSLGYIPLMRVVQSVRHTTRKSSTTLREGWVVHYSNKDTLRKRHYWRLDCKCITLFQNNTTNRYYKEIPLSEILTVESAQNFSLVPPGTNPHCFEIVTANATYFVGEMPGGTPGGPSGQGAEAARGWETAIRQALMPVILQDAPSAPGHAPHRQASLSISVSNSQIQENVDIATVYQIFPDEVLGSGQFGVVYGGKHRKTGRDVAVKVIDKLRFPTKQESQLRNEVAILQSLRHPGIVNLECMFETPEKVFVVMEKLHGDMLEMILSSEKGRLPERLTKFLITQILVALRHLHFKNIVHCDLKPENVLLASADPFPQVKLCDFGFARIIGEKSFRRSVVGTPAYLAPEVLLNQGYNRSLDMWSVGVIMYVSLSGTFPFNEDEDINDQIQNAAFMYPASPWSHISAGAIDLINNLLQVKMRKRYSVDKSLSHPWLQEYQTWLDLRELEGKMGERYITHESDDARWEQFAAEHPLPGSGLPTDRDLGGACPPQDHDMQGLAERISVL
As to conditions: at 0.1 µM.

Experiment [11] addresses T3, Serine/threonine-protein kinase D2 (Homo sapiens). As to conditions: at 1 µM.
For experiment [12], the target named is T4, Serine/threonine-protein kinase D3 (Homo sapiens) (UniProt O94806).
T4 sequence (whole entry): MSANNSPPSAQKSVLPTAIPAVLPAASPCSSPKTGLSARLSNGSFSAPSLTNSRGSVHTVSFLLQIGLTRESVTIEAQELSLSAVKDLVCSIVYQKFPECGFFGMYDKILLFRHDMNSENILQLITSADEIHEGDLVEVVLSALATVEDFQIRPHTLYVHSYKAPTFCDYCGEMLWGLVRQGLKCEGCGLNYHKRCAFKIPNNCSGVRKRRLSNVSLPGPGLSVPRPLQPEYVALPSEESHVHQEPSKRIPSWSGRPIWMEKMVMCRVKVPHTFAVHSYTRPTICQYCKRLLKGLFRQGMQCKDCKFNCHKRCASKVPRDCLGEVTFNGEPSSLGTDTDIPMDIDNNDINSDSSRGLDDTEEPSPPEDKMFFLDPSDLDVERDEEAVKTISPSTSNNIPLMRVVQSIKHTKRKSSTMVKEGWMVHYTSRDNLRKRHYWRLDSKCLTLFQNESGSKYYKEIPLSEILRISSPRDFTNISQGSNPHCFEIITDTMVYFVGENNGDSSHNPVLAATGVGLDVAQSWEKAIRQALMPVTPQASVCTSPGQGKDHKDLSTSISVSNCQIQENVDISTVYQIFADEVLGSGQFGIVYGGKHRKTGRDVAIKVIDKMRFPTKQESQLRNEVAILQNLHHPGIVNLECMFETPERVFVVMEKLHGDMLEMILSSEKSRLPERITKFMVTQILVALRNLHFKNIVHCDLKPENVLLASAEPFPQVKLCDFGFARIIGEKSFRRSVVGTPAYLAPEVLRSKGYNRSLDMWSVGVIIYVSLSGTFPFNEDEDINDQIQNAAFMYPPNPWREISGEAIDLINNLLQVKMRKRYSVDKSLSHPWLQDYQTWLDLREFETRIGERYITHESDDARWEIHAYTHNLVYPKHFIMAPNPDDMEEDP
As to conditions: at 0.1 µM.

The target in experiment [13] is T4, Serine/threonine-protein kinase D3 (Homo sapiens). As to conditions: at 1 µM.
For experiment [14], the target named is T5, cGMP-dependent protein kinase 1 (Homo sapiens) (UniProt Q13976).
T5 sequence (whole entry): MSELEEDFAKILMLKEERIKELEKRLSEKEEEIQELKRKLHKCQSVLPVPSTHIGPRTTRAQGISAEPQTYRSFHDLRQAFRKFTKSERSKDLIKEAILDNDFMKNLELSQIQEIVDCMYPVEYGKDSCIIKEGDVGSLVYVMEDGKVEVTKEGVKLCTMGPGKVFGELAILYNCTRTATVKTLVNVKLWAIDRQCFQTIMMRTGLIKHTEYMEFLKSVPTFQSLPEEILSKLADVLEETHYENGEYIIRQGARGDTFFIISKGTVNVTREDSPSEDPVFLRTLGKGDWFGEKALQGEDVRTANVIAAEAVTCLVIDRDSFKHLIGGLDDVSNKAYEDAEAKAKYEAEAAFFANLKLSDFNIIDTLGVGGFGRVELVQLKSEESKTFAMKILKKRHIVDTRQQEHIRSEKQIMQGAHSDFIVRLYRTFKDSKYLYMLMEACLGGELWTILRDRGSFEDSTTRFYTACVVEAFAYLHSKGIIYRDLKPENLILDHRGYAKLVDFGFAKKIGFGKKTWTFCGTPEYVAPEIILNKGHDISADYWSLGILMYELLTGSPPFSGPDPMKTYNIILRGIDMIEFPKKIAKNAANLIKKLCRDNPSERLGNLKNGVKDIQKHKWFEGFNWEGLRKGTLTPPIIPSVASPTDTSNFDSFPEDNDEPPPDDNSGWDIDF
The settings on record: at 0.1 µM.

In experiment [15] the target is T5, cGMP-dependent protein kinase 1 (Homo sapiens). As to conditions: at 1 µM.
Experiment [16] addresses T6, cGMP-dependent protein kinase 2 (Homo sapiens) (UniProt Q13237).
T6 sequence (whole entry): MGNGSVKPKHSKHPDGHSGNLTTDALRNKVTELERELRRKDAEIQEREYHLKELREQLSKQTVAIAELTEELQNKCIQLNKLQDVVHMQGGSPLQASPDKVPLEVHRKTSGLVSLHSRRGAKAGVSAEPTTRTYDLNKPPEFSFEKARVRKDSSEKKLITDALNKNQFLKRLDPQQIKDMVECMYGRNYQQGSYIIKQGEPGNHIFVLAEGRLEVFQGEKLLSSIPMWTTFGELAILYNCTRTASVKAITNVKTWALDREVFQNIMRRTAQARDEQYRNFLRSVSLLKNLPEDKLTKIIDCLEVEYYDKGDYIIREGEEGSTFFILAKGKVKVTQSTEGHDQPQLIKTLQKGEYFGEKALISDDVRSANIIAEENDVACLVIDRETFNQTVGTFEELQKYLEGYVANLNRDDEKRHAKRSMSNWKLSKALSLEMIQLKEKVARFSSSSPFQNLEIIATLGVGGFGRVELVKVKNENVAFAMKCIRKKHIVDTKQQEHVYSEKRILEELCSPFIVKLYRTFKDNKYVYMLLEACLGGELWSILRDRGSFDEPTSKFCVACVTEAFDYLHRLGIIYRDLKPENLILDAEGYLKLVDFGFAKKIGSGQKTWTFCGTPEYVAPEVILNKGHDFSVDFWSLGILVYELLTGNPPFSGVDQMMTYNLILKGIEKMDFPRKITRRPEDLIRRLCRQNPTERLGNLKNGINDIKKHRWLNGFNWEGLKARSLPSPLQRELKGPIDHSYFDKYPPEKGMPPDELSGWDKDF
As to conditions: at 0.1 µM.

Experiment [17] deals with T6, cGMP-dependent protein kinase 2 (Homo sapiens). As to conditions: at 1 µM.
Experiment [18] concerns the target T7, cAMP-dependent protein kinase catalytic subunit PRKX (Homo sapiens) (UniProt P51817).
T7 sequence (whole entry): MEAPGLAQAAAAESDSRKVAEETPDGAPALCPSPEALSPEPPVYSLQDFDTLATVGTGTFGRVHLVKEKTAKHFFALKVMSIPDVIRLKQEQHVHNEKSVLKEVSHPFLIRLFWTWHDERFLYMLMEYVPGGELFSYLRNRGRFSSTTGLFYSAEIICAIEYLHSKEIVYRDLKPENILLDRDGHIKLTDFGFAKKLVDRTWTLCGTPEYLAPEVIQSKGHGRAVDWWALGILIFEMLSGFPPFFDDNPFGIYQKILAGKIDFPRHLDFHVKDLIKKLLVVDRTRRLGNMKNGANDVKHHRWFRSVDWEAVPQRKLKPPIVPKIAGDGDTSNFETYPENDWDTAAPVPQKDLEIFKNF
The settings on record: at 0.1 µM.

For experiment [19], the target named is T7, cAMP-dependent protein kinase catalytic subunit PRKX (Homo sapiens). As to conditions: at 1 µM.
Experiment [20] has as its target Rho-associated protein kinase 1 (Homo sapiens) (UniProt Q13464). As to conditions: at 0.1 µM.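 Note: values are mean percent inhibition of ROCK1.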

Usually inhibition stands for the relative decrease from the control value, in per cent. The low end stands for a response near the control, the high end for a response far below the control.

Rho-associated protein kinase 1 (Homo sapiens), sequence (Q13464 2-1354 limits assumed): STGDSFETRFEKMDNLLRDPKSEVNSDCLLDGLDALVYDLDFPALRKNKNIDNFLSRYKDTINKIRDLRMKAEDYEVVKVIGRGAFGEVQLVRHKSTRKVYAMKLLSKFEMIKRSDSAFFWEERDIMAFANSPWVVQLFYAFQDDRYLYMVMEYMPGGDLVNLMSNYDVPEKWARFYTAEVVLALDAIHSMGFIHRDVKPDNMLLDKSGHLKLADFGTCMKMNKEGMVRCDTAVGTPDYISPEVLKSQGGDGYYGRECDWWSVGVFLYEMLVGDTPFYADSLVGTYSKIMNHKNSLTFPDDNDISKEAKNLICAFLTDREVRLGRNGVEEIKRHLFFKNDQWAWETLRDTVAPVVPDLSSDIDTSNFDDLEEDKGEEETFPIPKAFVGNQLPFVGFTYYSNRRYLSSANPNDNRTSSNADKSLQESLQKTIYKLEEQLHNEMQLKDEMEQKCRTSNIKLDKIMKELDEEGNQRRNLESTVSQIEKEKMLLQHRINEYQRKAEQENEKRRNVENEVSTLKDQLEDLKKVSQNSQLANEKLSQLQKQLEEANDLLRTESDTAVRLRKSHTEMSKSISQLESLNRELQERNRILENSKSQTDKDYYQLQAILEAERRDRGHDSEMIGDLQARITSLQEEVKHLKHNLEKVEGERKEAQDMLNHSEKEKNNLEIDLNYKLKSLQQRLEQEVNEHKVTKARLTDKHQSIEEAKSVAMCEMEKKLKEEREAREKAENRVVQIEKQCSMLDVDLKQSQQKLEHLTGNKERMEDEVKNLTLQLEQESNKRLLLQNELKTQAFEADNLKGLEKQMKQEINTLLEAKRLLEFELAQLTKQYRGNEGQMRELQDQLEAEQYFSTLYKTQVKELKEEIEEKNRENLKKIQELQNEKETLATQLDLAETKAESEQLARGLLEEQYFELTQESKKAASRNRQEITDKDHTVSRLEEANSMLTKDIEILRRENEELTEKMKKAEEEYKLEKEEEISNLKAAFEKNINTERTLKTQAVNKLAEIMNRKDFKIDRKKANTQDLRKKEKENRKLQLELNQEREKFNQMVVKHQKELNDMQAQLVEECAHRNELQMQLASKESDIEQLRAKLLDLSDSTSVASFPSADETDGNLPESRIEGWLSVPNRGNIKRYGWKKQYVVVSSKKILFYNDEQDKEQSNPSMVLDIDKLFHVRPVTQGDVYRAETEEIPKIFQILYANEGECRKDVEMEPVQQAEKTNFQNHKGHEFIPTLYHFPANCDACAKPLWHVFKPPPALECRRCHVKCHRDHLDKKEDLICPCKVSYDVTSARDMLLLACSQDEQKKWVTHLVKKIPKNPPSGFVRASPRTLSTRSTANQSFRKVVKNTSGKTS

With `CS(=O)(=O)CCNCc1ccc(-c2ccc3ncnc(Nc4ccc(OCc5ccccc5)cc4)c3c2)o1`, the inhibition is 3.26% in [1]; 1.61% in experiment [2]; 1.87% in [3]; 1.49% in experiment [4]; 2.01% in [5]; 0.51% in experiment [6]. Also, the inhibition came out at 0.86% in [7]; 3.17% in experiment [8]; 4.08% in experiment [9]; 2.78% in experiment [10]; 2.54% in experiment [11]; 3.53% in experiment [12]. The inhibition turned out to be 3.51% in experiment [13]; 2.37% in experiment [14]; 1.88% in experiment [15]; 2.69% in [16]; 2.6% in experiment [17]; 1.54% in experiment [18]. Also, the inhibition in experiment [19] was found to be 1.49%; in [20], 1.22%.
On to `CNC(=O)c1cncc(/C=C/c2ccccc2C)c1`, for which the inhibition in [1] amounted to 4.82%; in [2] it was 0.25%; in [3], 1.08%; in experiment [4], 2.42%; in [5] it was 5.04%; in [6] it was 0.51%. In addition, the inhibition worked out at 3.14% in experiment [7]; 3.24% in [8]; 5.01% in experiment [9]; 3.71% in experiment [10]; 3.79% in [11]; 3.31% in experiment [12]. Also, the inhibition in experiment [13] is 4.34%; in experiment [14] it was 4.05%; in experiment [15] it was 5.68%; in experiment [16] it was 2.97%; in experiment [17] it was 5.05%; in experiment [18], 3.99%. Besides, the inhibition came out at 6.15% in experiment [19] and 1.2% in experiment [20].

These data come from ChEMBL document CHEMBL1961873, “Compounds: GSK PKIS; Assays: Nanosyn kinase panel” (2012).
